Source: PubChem BioAssay (NCI)
About 83,000 compounds went through this panel and 20% of them were active in at least one assay; those are over-represented in the sample as a whole.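 Interpretation: 100, growth as untreated; towards 0, rising growth inhibition; 0, no net growth; 0 to -100, cell death. Compounds scoring below 10 were considered active.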 Values without a mark were called inactive. The source made the active and inactive calls.

Assays:
Test in all cases: NCI-60 one-dose screen, 48 h (100 = growth as untreated, 0 = no growth, -100 = all killed)
Conditions in all cases: 10 µM unless noted
NCI-H23 lung = tested on: NCI-H23 lung
NCI-H226 lung = tested on: NCI-H226 lung
NCI-H322M lung = tested on: NCI-H322M lung
HOP-62 NSCLC = tested on: HOP-62 NSCLC
NCI-H460 lung = tested on: NCI-H460 lung
HOP-92 NSCLC = tested on: HOP-92 NSCLC
NCI-H522 lung = tested on: NCI-H522 lung
A549/ATCC NSCLC = tested on: A549/ATCC NSCLC
786-0 renal = tested on: 786-0 renal
COLO 205 colon = tested on: COLO 205 colon

Row | SMILES | growth (NCI-H23 lung) | growth (NCI-H226 lung) | growth (NCI-H322M lung) | growth (HOP-62 NSCLC) | growth (NCI-H460 lung) | growth (HOP-92 NSCLC) | growth (NCI-H522 lung) | growth (A549/ATCC NSCLC) | growth (786-0 renal) | growth (COLO 205 colon)
1 | O=C(O)c1ccc([S-])cc1.[Au+].c1ccc(CN2[CH-]N(Cc3ccccc3)C(c3ccccc3)=C2c2ccccc2)cc1 | -64.8% (active) | 3.42% (active) | 7.67% (active) | -28% (active) | -29% (active) | -45% (active) | -44.9% (active) | 3.5% (active) | -70.3% (active) | -66.5% (active)
2 | C[C@]12CCc3sc(-c4ccccc4O)nc3C1=CC[C@@H]1[C@@H]2CC[C@]2(C)C(=O)CC[C@@H]12 | 103% | 108% | 101% | 98.9% | 108% | 115% | 99.3% | 103% | 102% | 108%
3 | CCOP(=O)(Cc1ccc(C#N)cc1)OCC | 99.9% | 108% | 104% | 98.5% | 108% | 76.9% | 75% | 91.2% | 101% | 108%
4 | Cn1cccc1C1CC(=O)N(CCC[Se]C#N)C1=O (stereo not given) | -25.4% (active) | -46.1% (active) | 11.1% | -75.7% (active) | -0.959% (active) | -40.8% (active) | 23.5% | -38.6% (active) | -73.2% (active) | 70.1%
5 | COC(=O)[C@@H](C)C[C@H](Cc1ccc(F)cc1)NC(=O)c1csc([C@@H](C[C@H](C(C)C)N(C)C(=O)[C@@H](NC(=O)[C@H]2CCCCN2C)C(C)C)OC(C)=O)n1 | 35.2% | 27.3% | 38% | 6.77% (active) | 6.06% (active) | 26.7% | -13.9% (active) | 16.6% | 13.2% | -68.8% (active)
6 | [Au+].[N-]=C=O.c1ccc(CN2[CH-]N(Cc3ccccc3)C(c3ccccc3)=C2c2ccccc2)cc1 | 79.5% | 107% | 112% | 116% | 98.5% | 81.4% | 5.83% (active) | 92.7% | 90.2% | 92.5%
7 | COc1ccc(S(=O)(=O)Nc2c(/C=C\c3cc(OC)c(OC)c(OC)c3)ccc(OC)c2O)cc1OC | 33.2% | 29% | 44.3% | 71.5% | 5.24% (active) | 30.5% | -9.02% (active) | 20.9% | 14% | -39.3% (active)
8 | CC(=O)[C@H]1CC[C@H]2[C@@H]3CC[C@H]4C[C@H](N)CC[C@]4(C)[C@H]3CC[C@]12C | 86.7% | 95.7% | 107% | 77.1% | 79.9% | 7.56% (active) | 77.3% | 66.4% | 60.7% | 49.3%
9 | Fc1ccc(N2COOC3(OOC2)C2CC4CC(C2)CC3C4)cc1 | 69.4% | 105% | 91.1% | 83.6% | 101% | 29% | 85.2% | 90.2% | 12.6% | 116%
10 | CCCCCCCCCCCCCC[P+](CCCCCC)(CCCCCC)CCCCCC | -39.3% (active) | -1.45% (active) | -11.9% (active) | -2.18% (active) | -59.4% (active) | -67.1% (active) | -71.4% (active) | -35% (active) | -65.8% (active) | -65.4% (active)
11 | CCn1nccc1NC(=O)C(=O)c1cn(Cc2ccc(F)cc2)c2cccc(OC)c12 | 95.8% | 75.1% | 102% | 75.9% | 98.2% | 46.6% | 57.3% | 92.4% | 72.7% | 106%
12 | Oc1c(O)c(Cl)c(Cl)c(Cl)c1Cl | 26.7% | 36.8% | 44.5% | 40.1% | 15.4% | 1.08% (active) | -19.6% (active) | 20.5% | 57.2% | 69.8%
13 | Nc1nc([Se])c2ncn(C3OC(CO)C(O)C3O)c2n1 (stereo not given) | 51% | 78.5% | 84.3% | 12.3% | 27.4% | 43% | 71.6% | 102% | 29.4% | 124%
14 | CC1=C(CCCOC(=O)[C@H](N)CC(C)C)C2=C(C)C3(CC3)[C@@](C)(O)C(=O)C2=C1 | -27.6% (active) | 0.712% (active) | 18.5% | -13% (active) | 2.82% (active) | -13.6% (active) | 31.3% | 0.0474% (active) | 1.3% (active) | -46.1% (active)
15 | COC(=O)[C@@H](C)C[C@H](Cc1cn(C)c2ccccc12)NC(=O)c1csc([C@@H](C[C@H](C(C)C)N(C)C(=O)[C@@H](NC(=O)[C@H]2CCCCN2C)C(C)C)OC(C)=O)n1 | 31.9% | 18% | 37.8% | 7.44% (active) | 7.12% (active) | 25.7% | -7.69% (active) | 15.3% | 6.49% (active) | -58.9% (active)
16 | CN1C(=O)C23CC4(C56CC78SSC(CO)(C(=O)N7C5Nc5ccccc56)N(C)C8=O)c5ccccc5NC4N2C(=O)C1(CO)SS3 (stereo not given) | -72.9% (active) | -100% (active) | -94.5% (active) | -86.4% (active) | -89.4% (active) | -99% (active) | -85.9% (active) | -88.5% (active) | -97.4% (active) | -87.8% (active)
17 | CC(=O)/C=C/c1ccc2c(c1)OCO2 | 95.4% | 95.2% | 104% | 102% | 107% | 89% | 84.7% | 95.2% | 99% | 107%
18 | NC(N)=N/N=C\c1c[nH]c2ccc(Br)cc12 | 86.3% | 69.2% | 87.9% | 83.5% | 102% | 37.9% | 81% | 92.5% | 78.6% | 84.5%
19 | COc1ccc(/C=C\c2cc(OC)c(OC)c(OC)c2)cc1OCC(=O)Nc1nc2ccc(OC(F)(F)F)cc2s1 | 35.6% | 74.2% | 73.6% | 53.7% | 12.4% | 55.9% | 15.8% | 66.5% | 92.6% | 106%
20 | CCC(CC)CC1(C)CC2(C)CCOC2OO1 (stereo not given) | 102% | 99% | 109% | 97.9% | 108% | 96.2% | 90.9% | 98.9% | 101% | 118%
21 | CN(C)CC(C(=O)Cc1ccccc1)c1ccccc1 (stereo not given) | 83.6% | 125% | 102% | 106% | 102% | 86.3% | -81.3% (active) | 97.5% | 9.78% (active) | 5.72% (active)
22 | Cc1cnc(/C=C/C(=O)O)cc1-c1cc2c(cc1C)C(C)(C)CCC2(C)C | 79.2% | 82.8% | 110% | 94.4% | 85.8% | 56.8% | 65.8% | 63.3% | 76.5% | 102%
23 | Cc1cc(-c2nc3cc(F)ccc3[se]2)cc(F)c1N | 59.5% | 34.9% | 83.8% | 71.2% | 23.1% | 79.2% | 83.1% | 66.9% | 103% | 52.4%
24 | COc1cc(C=C2c3ccccc3C(=O)c3ccccc32)ccc1OCCCCOc1cc2c(cc1OC)C(=O)N1CCCC1C=N2 (stereo not given) | -52.7% (active) | -66.4% (active) | 13.3% | -62.5% (active) | -77% (active) | -59.4% (active) | -53.1% (active) | -37.8% (active) | -100% (active) | -93.9% (active)
25 | COc1ccc(/C=C\c2cc(OC)c(OC)c(OC)c2)cc1NC(=O)/C=C/c1cc(OC)c(OC)c(OC)c1 | 25.7% | 46.8% | 55.1% | 45.5% | 55.2% | 55.5% | 34.3% | 56.6% | 39.9% | 42.1%
26 | CC(=O)ONc1ccc([N+](=O)[O-])c(C(F)(F)F)c1 | 92.1% | 97.8% | 108% | 80% | 109% | 99.6% | 97.8% | 95.3% | 97.6% | 106%
